Measurements taken from PubChem BioAssay.
Active and inactive are the calls of the source.

Assays:
[1] = binders of probe aFSTL3 on microarray, primary screen, stem cell growth factor project, biochemical, small-molecule microarray, fluorescence 635/667 (AID 1064); conditions: higher = more signal;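 note: measures binding of the biotinylated anti-FSTL3 antibody to printed compounds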
[2] = binders from COS7 lysate, DM2A8 probe, primary screen, torsin A project, cell lysate, small-molecule microarray, fluorescence 635/667 (AID 1065); conditions: higher = more signal, COS7 lysate expressing mutant human TOR1A
[3] = binders of probe aFGF2 on microarray, primary screen, stem cell growth factor project, biochemical, small-molecule microarray, fluorescence 635/667 (AID 1067); conditions: higher = more signal;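 note: measures binding of biotinylated aFGF2 protein to printed compounds on slides; z-score merges feature fluorescence and signal-to-noise across triplicate slides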
[4] = binders of probe aFGF10 on microarray, primary screen, stem cell growth factor project, biochemical, small-molecule microarray, fluorescence 635/667 (AID 1071); conditions: higher = more signal;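 note: score merges 667 nm spot intensity and signal to noise from triplicate slides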
[5] = target: Neurogenic locus notch homolog protein 2 (Homo sapiens) (UniProt Q04721); assay: Notch2 binders on small-molecule microarrays, primary screen, biochemical, small-molecule microarray, 635 nm fluorescence, stem cell growth factors (AID 1073); conditions: Notch2 binding, higher = more signal
Sequence of Neurogenic locus notch homolog protein 2 (Homo sapiens) (Q04721 whole entry, looked up, canonical isoform): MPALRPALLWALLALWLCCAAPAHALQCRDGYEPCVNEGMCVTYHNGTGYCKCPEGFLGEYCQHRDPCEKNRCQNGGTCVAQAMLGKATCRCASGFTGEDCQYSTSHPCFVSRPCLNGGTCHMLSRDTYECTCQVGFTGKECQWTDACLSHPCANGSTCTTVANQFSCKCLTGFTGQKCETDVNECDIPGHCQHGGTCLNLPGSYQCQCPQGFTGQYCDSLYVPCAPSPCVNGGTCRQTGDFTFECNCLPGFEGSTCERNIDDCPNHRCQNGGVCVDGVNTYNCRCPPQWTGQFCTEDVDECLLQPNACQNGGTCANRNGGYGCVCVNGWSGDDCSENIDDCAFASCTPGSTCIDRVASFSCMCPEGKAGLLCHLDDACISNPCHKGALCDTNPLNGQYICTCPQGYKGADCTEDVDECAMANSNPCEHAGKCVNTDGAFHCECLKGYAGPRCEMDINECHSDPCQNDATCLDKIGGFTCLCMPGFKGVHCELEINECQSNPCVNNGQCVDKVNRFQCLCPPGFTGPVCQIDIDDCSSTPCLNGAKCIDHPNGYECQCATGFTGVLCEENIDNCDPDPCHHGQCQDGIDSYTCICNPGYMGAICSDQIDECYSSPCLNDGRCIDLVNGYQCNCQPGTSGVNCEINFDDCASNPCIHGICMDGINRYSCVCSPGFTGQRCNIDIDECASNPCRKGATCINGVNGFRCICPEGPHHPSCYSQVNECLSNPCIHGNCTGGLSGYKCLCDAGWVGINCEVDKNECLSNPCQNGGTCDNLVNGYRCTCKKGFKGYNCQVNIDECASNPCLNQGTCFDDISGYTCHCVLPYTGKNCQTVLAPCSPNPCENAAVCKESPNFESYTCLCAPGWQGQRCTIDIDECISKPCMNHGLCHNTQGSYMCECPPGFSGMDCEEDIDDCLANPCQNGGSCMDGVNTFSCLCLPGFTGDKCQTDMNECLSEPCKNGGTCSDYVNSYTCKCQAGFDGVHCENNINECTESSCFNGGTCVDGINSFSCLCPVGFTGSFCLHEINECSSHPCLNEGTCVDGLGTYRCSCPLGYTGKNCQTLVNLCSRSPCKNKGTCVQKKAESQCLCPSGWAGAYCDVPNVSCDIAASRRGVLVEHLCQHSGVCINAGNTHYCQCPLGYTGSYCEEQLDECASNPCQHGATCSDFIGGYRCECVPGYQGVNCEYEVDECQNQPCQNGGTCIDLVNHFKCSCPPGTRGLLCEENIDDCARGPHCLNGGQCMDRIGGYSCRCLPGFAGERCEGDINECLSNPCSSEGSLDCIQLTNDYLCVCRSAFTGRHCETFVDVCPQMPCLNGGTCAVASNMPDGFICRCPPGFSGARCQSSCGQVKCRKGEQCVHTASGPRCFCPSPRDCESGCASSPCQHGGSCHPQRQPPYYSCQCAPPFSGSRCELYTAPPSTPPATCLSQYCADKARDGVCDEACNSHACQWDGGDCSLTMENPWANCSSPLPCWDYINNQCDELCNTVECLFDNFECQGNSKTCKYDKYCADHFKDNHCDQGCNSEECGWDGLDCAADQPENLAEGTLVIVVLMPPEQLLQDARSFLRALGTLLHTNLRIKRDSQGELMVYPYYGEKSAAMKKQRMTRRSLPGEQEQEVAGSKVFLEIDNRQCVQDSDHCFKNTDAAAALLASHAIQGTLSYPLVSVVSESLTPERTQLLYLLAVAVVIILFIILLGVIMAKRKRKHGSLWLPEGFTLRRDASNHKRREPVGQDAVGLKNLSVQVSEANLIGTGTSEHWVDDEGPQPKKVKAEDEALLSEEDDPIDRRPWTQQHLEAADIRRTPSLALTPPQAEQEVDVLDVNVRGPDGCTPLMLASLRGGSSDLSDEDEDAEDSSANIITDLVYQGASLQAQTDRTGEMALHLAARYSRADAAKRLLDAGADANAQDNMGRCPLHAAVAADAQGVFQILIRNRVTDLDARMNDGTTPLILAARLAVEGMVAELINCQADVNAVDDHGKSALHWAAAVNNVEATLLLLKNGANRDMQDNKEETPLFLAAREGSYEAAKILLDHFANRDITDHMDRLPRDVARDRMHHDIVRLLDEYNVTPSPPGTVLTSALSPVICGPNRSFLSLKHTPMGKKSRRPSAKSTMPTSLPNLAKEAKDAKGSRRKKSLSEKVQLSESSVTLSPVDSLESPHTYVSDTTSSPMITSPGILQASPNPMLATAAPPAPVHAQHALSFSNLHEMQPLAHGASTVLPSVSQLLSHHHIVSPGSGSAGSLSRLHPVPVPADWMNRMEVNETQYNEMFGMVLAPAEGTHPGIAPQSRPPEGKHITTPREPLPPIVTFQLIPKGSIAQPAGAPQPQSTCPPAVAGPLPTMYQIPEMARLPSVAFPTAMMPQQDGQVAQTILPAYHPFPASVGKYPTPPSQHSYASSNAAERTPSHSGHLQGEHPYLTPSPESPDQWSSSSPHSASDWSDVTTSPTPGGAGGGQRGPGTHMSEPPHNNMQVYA

[6] = target: Pro-neuregulin-1, membrane-bound isoform (Homo sapiens) (UniProt Q02297); assay: NRG1 binders on small-molecule microarrays, primary screen, psychiatric disease protein project, biochemical, small-molecule microarray, fluorescence 635/667 (AID 1075); conditions: NRG1 binding, 635 nm fluorescence, higher = more signal;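 note: score combines 667 nm spot fluorescence with signal to noise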
Sequence of Pro-neuregulin-1, membrane-bound isoform (Homo sapiens) (Q02297 whole entry, looked up, the tested form may be a part, canonical isoform): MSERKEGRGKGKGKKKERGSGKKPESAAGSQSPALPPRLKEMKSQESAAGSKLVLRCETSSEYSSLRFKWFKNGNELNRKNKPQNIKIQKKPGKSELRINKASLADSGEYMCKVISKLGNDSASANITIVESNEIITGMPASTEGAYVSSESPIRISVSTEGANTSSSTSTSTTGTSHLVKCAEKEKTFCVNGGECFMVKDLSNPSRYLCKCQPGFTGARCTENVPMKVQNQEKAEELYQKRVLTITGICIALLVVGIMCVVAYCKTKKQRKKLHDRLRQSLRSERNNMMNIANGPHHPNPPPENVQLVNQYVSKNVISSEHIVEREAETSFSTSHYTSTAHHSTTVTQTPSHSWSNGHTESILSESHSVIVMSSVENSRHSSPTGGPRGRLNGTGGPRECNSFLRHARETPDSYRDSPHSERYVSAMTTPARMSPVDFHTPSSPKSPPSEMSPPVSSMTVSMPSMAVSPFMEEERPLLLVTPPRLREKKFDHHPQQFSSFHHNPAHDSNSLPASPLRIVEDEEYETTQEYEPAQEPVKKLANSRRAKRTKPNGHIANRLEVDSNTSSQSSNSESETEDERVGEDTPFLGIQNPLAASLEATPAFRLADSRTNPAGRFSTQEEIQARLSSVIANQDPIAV

[7] = system: Neuregulin-1 EGF-like domain; assay: binders of neuregulin-1 EGF-like domain, primary screen, biochemical, small-molecule microarray, 635 nm fluorescence (AID 1081); conditions: small-molecule microarray binding, higher = more signal;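 note: binding of the protein to compounds printed on small-molecule microarray slides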
[8] = FRG1 promoter luciferase signal modulators, primary screen, FRG1 inhibition for FSHD, cell-based, C2C12 myotubes, firefly/Renilla luciferase, luminescence (AID 1084); conditions: higher = more signal, called active from +8 up or from −8 down
[9] = binders of probe aFST on microarray, primary screen, stem cell growth factor project, biochemical, small-molecule microarray, fluorescence 635/667 (AID 1086); conditions: higher = more signal;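 note: score merges 667 nm fluorescence with signal-to-noise of each printed compound spot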
[10] = binders of probe aHhip on microarray, primary screen, stem cell growth factor project, biochemical, small-molecule microarray, fluorescence 635/667 (AID 1087); conditions: higher = more signal;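 note: score merges spot fluorescence at 667nm with spot signal to noise ratio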
[11] = system: PRMT1 (protein arginine N-methyltransferase 1); assay: PRMT1 binders on small-molecule microarrays, primary screen, biochemical, small-molecule microarray, 635 nm fluorescence (AID 1088); conditions: small-molecule microarray binding, higher = more signal;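 note: binding of Prmt1 protein to compounds spotted on small-molecule microarray slides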
[12] = yeast growth modulation, basal conditions, primary screen, YJM789 clinical isolate, OD600, 24 h (AID 1089);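 note: growth of clinical yeast isolate S. cerevisiae YJM 789 seeded 1000 cells per well; test concentration not given here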; conditions: S. cerevisiae YJM789 growth, higher = more signal, called active from +8 up or from −8 down
[13] = fission yeast growth modulation, primary screen, strain 972, OD600, 24 h, no modulator (AID 1090);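 note: basal condition with compound alone and no growth modifier present; test concentration not given here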; conditions: S. pombe 972 growth, higher = more signal, called active from +8 up or from −8 down
[14] = S. cerevisiae growth modulation with rapamycin, primary screen, strain BY4716, OD600, 96 h (AID 1091); conditions: higher = more signal, called active from +8 up or from −8 down; note: test concentration not given here
[15] = target: Torsin-1A-interacting protein 2 (Homo sapiens) (UniProt Q8NFQ8); assay: LULL1 binders on small-molecule microarray, primary screen, cell lysate, human LULL1 lysate, 635/667 nm fluorescence (AID 1092); conditions: hLULL1 lysate binding, 635 nm fluorescence, higher = more signal;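 note: probe is lysate of COS7 cells overexpressing human LULL1; score merges per-feature 667 nm fluorescence with signal-to-noise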
Sequence of Torsin-1A-interacting protein 2 (Homo sapiens) (Q8NFQ8 whole entry, looked up): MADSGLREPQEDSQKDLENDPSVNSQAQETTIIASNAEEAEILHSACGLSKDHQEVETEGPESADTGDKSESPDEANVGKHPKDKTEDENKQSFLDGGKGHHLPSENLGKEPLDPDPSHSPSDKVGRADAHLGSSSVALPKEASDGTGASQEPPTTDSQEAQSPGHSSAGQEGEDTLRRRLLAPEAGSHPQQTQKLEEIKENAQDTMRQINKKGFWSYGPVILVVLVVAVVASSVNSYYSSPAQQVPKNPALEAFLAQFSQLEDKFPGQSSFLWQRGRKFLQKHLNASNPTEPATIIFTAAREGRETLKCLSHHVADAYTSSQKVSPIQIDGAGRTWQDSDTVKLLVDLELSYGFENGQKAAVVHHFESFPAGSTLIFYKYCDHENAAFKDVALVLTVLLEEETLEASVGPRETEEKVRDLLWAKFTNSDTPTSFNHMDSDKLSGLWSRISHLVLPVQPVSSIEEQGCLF

[16] = E. coli growth modulation, two-sided OD650, primary screen, E. coli filamentation project, strain DRC41, 24 h (AID 1093); conditions: OD650, 24 h, higher = more signal, called active from +8 up or from −8 down;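 note: MC1000 strain lacking acrAB efflux and sulA so SOS filamentation is blocked; test concentration not given here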
[17] = small-molecule microarray binders of probe aLefty2, primary screen, biochemical, biotinylated probe, 635/667 nm fluorescence (AID 1094); conditions: higher = more signal;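 note: score merges spot fluorescence near 667 nm with spot signal-to-noise ratio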
[18] = system: Noggin (protein binding on small-molecule microarray); assay: Noggin binders on small-molecule microarray, primary screen, biochemical, 635/667 nm fluorescence (AID 1095); conditions: 635 nm fluorescence, higher = more signal;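 note: score merges 667 nm feature fluorescence with signal to noise over triplicate slides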
[19] = target: Neurogenic locus notch homolog protein 3 (Homo sapiens) (UniProt Q9UM47); assay: NOTCH3 binders on small-molecule microarray, primary screen, biochemical, 635/667 nm fluorescence (AID 1096); conditions: NOTCH3 binding, 635 nm fluorescence, higher = more signal
[20] = small-molecule microarray binders of probe aEGFR, primary screen, biochemical, biotinylated probe, 635/667 nm fluorescence (AID 1097); conditions: higher = more signal;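 note: probe is a biotinylated anti-EGFR antibody binding compounds printed on slides; score combines fluorescence near 667 nm and signal to noise of each spot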

Row | Structure (SMILES) | composite z-score [1] | composite z-score [2] | composite z-score [3] | composite z-score [4] | composite z-score [5] | composite z-score [6] | composite z-score [7] | z-score [8] | composite z-score [9] | composite z-score [10] | composite z-score [11] | z-score [12] | z-score [13] | z-score [14] | composite z-score [15] | z-score [16] | composite z-score [17] | composite z-score [18] | composite z-score [19] | composite z-score [20]
1 | C[C@@H](c1ccccc1)N1C(=O)[C@H]2[C@H]3[C@H](O)[C@H](O)CC(=NOCc4ccccc4)[C@@H]3CC[C@H]2C1=O | 1.67 | -0.0647 | -0.0203 | 0.0018 | -0.578 | -0.258 | -0.521 | 0.717 (inactive) | 0.401 | -0.0672 | -0.246 | 0.855 (inactive) | -0.293 (inactive) | 0.512 (inactive) | 0.379 | -0.125 (inactive) | 0.408 | -0.29 | -0.551 | -0.203
2 | CO[C@H]1COC(=O)CCC[C@H](C)[C@@H](OC)COC(=O)CC=C[C@@H]1C | -0.673 | 0.929 | -0.122 | 0.227 | 0.0458 | -0.21 | -0.179 | -0.0314 (inactive) | -0.106 | -0.0237 | 0.411 | 0.0303 (inactive) | 0.197 (inactive) | -1.08 (inactive) | -0.355 | 0.556 (inactive) | -0.0448 | 0.409 | 0.0682 | -0.0405
3 | CO[C@H]1C[C@@H]2C[C@H](O)CC(CC(=O)O[C@@H](C=CCC(C)C)C[C@@H]3CC[C@H](C)[C@@H](C1)O3)O2 | -0.479 | 0.613 | -0.0442 | 0.365 | 1.03 | -0.33 | 0.661 | 0.0521 (inactive) | 0.36 | -0.226 | 1.54 | -0.124 (inactive) | -0.425 (inactive) | -0.414 (inactive) | 1.82 | 0.128 (inactive) | -0.158 | 0.506 | 1.06 | -0.0458
4 | CC(C)=NOC[C@@H](O)[C@H]1O[C@@H]2OC(C)(C)O[C@@H]2[C@H]1O | -0.732 | 0.97 | 0.197 | 0.502 | 1.09 | 0.233 | 0.457 | -0.476 (inactive) | 0.548 | -0.191 | 0.956 | 0.51 (inactive) | 0.0819 (inactive) | 0.243 (inactive) | 0.178 | 0.132 (inactive) | 0.19 | 0.625 | 0.498 | 0.0727
5 | CC(=O)OC[C@H]1O[C@@H](ON=C(C)CCN2CCCCc3nc(C)c(C)cc32)[C@H](OC(C)=O)[C@@H](OC(C)=O)[C@@H]1OC(C)=O | -0.587 | 0.515 | -0.0801 | 0.751 | 1 | 0.853 | 1.16 | 0.694 (inactive) | 0.551 | 0.0881 | 1.53 | -0.61 (inactive) | -0.149 (inactive) | -0.175 (inactive) | 1.07 | -0.871 (inactive) | -0.0179 | 0.708 | 0.927 | 0.145
6 | COCC#Cc1ccc([C@@H]2N[C@H](C(=O)O)CC[C@H]2C)cc1 | -0.308 | -0.087 | -0.12 | 0.0921 | 0.314 | -0.595 | -0.616 | -1.34 (inactive) | 0.399 | 0.132 | 0.13 | -1.63 (inactive) | -1.81 (inactive) | -1.34 (inactive) | 0.237 | 0.874 (inactive) | -0.186 | 0.165 | -0.54 | -0.0953
7 | CC(CCN1CCc2nc(-c3ccccc3)c(-c3ccccc3)cc2C1)=NO[C@@H](C)c1cc(-c2c(C)cc(C)cc2C)no1 | 0.037 | 0.0468 | -0.14 | 0.155 | -0.846 | 0.129 | 0.55 | 0.687 (inactive) | 0.0035 | -0.13 | 0.535 | -0.295 (inactive) | -0.974 (inactive) | -3.2 (inactive) | 0.838 | -0.394 (inactive) | -0.186 | -0.0011 | -1.29 | -0.17
8 | OC[C@H]1O[C@H](C#Cc2ccccc2)C=C[C@@H]1O | -0.406 | -0.437 | -0.0732 | 0.325 | 0.322 | 0.0659 | 0.0463 | -0.999 (inactive) | 0.101 | 0.107 | 0.232 | 0.643 (inactive) | -1.33 (inactive) | -0.98 (inactive) | 0.233 | 0.897 (inactive) | -0.113 | 0.498 | 0.609 | -0.124
9 | COc1ccc(O[C@H]2C=C[C@@H](c3ccccc3)O[C@@H]2COC(=O)NCc2cccc3ccccc23)cc1 | -0.0348 | -0.0761 | -0.107 | 0.0599 | -0.096 | -0.027 | 0.0452 | -0.97 (inactive) | -0.116 | -0.294 | 0.133 | 0.68 (inactive) | 0.393 (inactive) | 1.28 (inactive) | 0.33 | -0.477 (inactive) | -0.106 | 0.0672 | -0.574 | -0.122
10 | COc1ccc(COC(=O)NN=C2C[C@@H](O)[C@@H](O)[C@@H]3[C@@H]4C(=O)N(C[C@@H]5CCCO5)C(=O)[C@@H]4CC[C@H]23)cc1 | 0.467 | 0.326 | -0.076 | -0.302 | -0.467 | -0.234 | -0.563 | -0.249 (inactive) | 0.162 | 0.0106 | -0.478 | -0.0944 (inactive) | 0.247 (inactive) | -0.0457 (inactive) | 0.43 | -0.5 (inactive) | 0.258 | -0.809 | -0.398 | -0.211
